Results taken from PubChem BioAssay AID449762 (Southern Research Specialized Biocontainment Screening …, 2010).
Several values for one entry are separate records, joined by “and”; a condition that tells them apart may be missing. Equal values may be shown once. About 1,900 (0.58%) of roughly 330,000 compounds were called active. About 4% were inconclusive and are not listed. No stated cut-off is given here; in the data, inconclusive means inhibition above about 70% without an active follow-up result; inactive means below that. Not all results are given here. Potency and affinity values are given separately.

Assay: M. tuberculosis growth inhibition, HTS (AID 449762);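 further: bacterial growth assessed after seven days of incubation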
Details: M. tuberculosis H37Rv growth inhibition, 7H9 media; at 25 µM; hits give high values

Row | SMILES | inhibition
1 | NS(=O)(=O)c1ccc(-c2ccc(C=NC3CCS(=O)(=O)C3)o2)cc1 (stereo not drawn) | -12% (inactive)
2 | NS(=O)(=O)c1ccc(-c2ccc(/C=C3\SC(=S)N(C4CCS(=O)(=O)C4)C3=O)o2)cc1 (stereo not drawn) | 0.18% (inactive)
3 | O=C(CCc1nc2ccccc2c(=O)[nH]1)N1CCN(S(=O)(=O)c2cccc(F)c2)CC1 | -17.1% (inactive)
4 | NC(=O)NC(CC(=O)NCCCc1ccccc1)c1ccc(Cl)cc1 (stereo not drawn) | 5.17% (inactive)
5 | CS(=O)(=O)c1ccc(C(=O)Nc2cc(S(C)(=O)=O)ccc2Cl)cc1 | 2.11% (inactive)
6 | COc1ccccc1C1C=C(c2ccc(C)cc2)Nc2nnnn21 (stereo not drawn) | -0.45% (inactive)
7 | COc1ccc(OC)c(C2C=C(c3ccc(C)c(C)c3)Nc3nnnn32)c1 (stereo not drawn) | 4.57% (inactive)
8 | COC(=O)C(C)(C)ONC(=O)Nc1ccc(C)cc1 | 0.62% (inactive)
9 | COc1ccc(Cl)cc1N(CC(=O)NC(C)(C)C)S(=O)(=O)c1ccc(C)c([N+](=O)[O-])c1 | -3.67% (inactive)
10 | CCC(CC)C(=O)Nc1nnc(SCC(=O)N2CCN(c3ccccc3OC)CC2)s1 | 4.18% (inactive)
11 | Cc1ccc(C(=O)Nc2ccccc2Sc2ccccc2)cc1 | 9.64% (inactive)
12 | Cc1ccc(C(=O)CC(=O)c2ccccc2)cc1 | 61.8% (inactive)
13 | COc1ccc(C)cc1NC(=O)c1ccc(NC(=O)CC2SC(N3CCCC3)=NC2=O)cc1 (stereo not drawn) | 1.94% (inactive)
14 | CCN(CC)CC1C(=O)N(c2ccc(OC)cc2)C1c1ccccc1 (stereo not drawn) | -4.16% (inactive)
15 | COCCn1c(=O)[nH]c2cc(C(=O)N3CCN(c4ccccc4)CC3)ccc2c1=O | 5.58% (inactive)
16 | COc1ccccc1CNC(=O)/C=C/c1ccc(Br)o1 | 3.6% (inactive)
17 | CN(C)c1ccc(/C=C/c2ccc3ccccc3[n+]2C)cc1 | 66.1% (inactive)
18 | Cc1cc(/C=N/O)c(C)n1-c1ccccc1 | -2.51% (inactive)
19 | CC(C)[C@H](NC(=O)c1cc2cc(Cl)ccc2n1C)C(=O)N[C@@H](C(=O)O)c1ccccc1 | -9.63% (inactive)
20 | CCc1ccc(/C=C2/Sc3ccccc3N(CC(=O)NCCCN3CCOCC3)C2=O)cc1 | 38.4% (inactive)
21 | CC(C)(C)c1cc(-c2nc(N)nc(N)n2)cc(C(C)(C)C)c1 | 9.97% (inactive)
22 | CC(C)(C)c1ccc(-c2nc(N)nc(N)n2)cc1 | -3.01% (inactive)
23 | CCOC(=O)C1CCCc2c1[nH]c1c(C(=O)O)cccc21 (stereo not drawn) | 9.6% (inactive)
24 | NC(=O)c1cccc2c3c([nH]c12)CCCC3 | -3.75% (inactive)

Row | SMILES | inhibition
25 | CCOc1ccc(CCNC(=O)C2=C(C)C(=O)OC23CCCCC3)cc1OCC | -0.34% (inactive)
26 | C[C@H](CO)N1C[C@H](C)[C@@H](CN(C)C(=O)Nc2ccccc2)Oc2ccc(NC(=O)Cc3ccccc3)cc2C1=O | 0.43% (inactive)
27 | CCOC(=O)Cn1nc(/C=C/c2ccc(OC)cc2)ccc1=O | -1.75% (inactive)
28 | Cc1nn(C)c(NC(=O)c2ccccc2Cl)c1Br | -4.03% (inactive)
29 | Cc1nn(C(C)(C)C)c(NC(=O)c2ccc(Cl)cc2)c1Br | -3.55% (inactive)
30 | COc1cc(C)ccc1OCC(=O)Nc1ccccc1N1CCOCC1 | 0.365% (inactive)
31 | Cc1ccccc1CSc1nnc(C)c(=O)n1N | 0.74% (inactive)
32 | Cc1nnc(SCc2c(Cl)cccc2Cl)n(N)c1=O | -0.46% (inactive)
33 | O=C(CSc1nc(-c2ccco2)cc(C(F)(F)F)n1)NC1CCCC1 | -5.38% (inactive)
34 | Cc1nc2c(c(C)nn2-c2ccccc2)c(C)c1CCC(=O)Nc1ccc(CN2CCCC2)cc1 | 55.7% (inactive)
35 | Cc1ccc(CNC(=O)CCc2c(C)nc3c(c(C)nn3-c3ccc(C)cc3)c2C)cc1 | 0.88% (inactive)
36 | CCN(CC)S(=O)(=O)c1ccc(C(=O)N2CCN(CCN3C(=O)c4cccc5cccc(c45)C3=O)CC2)cc1 | -0.01% (inactive)
37 | Cn1c(CCNC(=O)c2cccs2)nnc1SCC(=O)Nc1nc(-c2ccccc2)cs1 | -0.83% (inactive)
38 | Cc1cc(C)n2nc(C(=O)OCC(=O)Nc3ccc(C)c(F)c3)nc2n1 | -2.78% (inactive)
39 | Cc1ccc(N/C=C/C(=O)c2sc(-c3ccccc3)nc2C)cc1 | 11.4% (inactive)
40 | Cc1nc(-c2ccccc2)sc1C(=O)/C=C/c1ccc(Cl)cc1 | 36.1% (inactive)
41 | COc1ccc(NC(=O)c2sc(-c3ccccc3)nc2C)c(OC)c1 | 3.27% (inactive)
42 | COc1ccc(/C=C/C(=O)c2sc(-c3ccccc3)nc2C)cc1 | -17.3% (inactive)
43 | Cc1ccc(S(=O)(=O)CCC(=O)NCc2ccco2)cc1 | -10.5% (inactive)
44 | O=C(Nc1ccc(N2CCOCC2)c(Cl)c1)c1ccc(-n2cnnc2)cc1Cl | 2.83% (inactive)
45 | COc1ccc(-n2c(CNCCc3ccc(C)cc3)nc3ccccc3c2=O)cc1 | 14.6% (inactive)
46 | COc1ccc(CN2CCN(c3ccc(F)cc3)CC2)c(OC)c1OC | 0.31% (inactive)
47 | COc1ccc(CN2CCN(S(=O)(=O)c3ccc(F)cc3)CC2)c(OC)c1OC | 9.52% (inactive)
48 | Cc1ccc(S(=O)(=O)N2CCOCC2)cc1NC(=O)C(c1ccc(Cl)cc1)C(C)C (stereo not drawn) | -2.19% (inactive)

Row | SMILES | inhibition
49 | CCOC(=O)[C@H]1[C@H]2COc3ccc(OC)cc3[C@@H]2N2C(=O)c3ccccc3NC(=O)[C@@]12C | 3.81% (inactive)
50 | CC(NC(=O)c1cc(COc2ccc3ncccc3c2)on1)c1ccc(F)cc1 (stereo not drawn) | 6.82% (inactive)
51 | Cc1cc(C)n(CCNC(=O)c2cc(COc3ccc4ncccc4c3)on2)n1 | 4.76% (inactive)
52 | Cc1ccc(/C=N/NC(=O)Cc2ccc(Cl)cc2)c(O)c1 | -1.94% (inactive)
53 | O=C(COc1ccccc1F)Nc1ccc(S(=O)(=O)Nc2nccs2)cc1 | 3.76% (inactive)
54 | O=C(C1=C[C@@H](c2ccc(C(F)(F)F)cc2)C[C@@H](OCc2ccc(CO)cc2)O1)N1CCN(Cc2ccccc2)CC1 | 5.34% (inactive)
55 | O=C(Nc1cc(C(F)(F)F)ccc1-n1cncn1)c1ccc(Br)cc1 | -2.45% (inactive)
56 | Cc1ccc(C(=O)Nc2cc(C(F)(F)F)ccc2-n2cncn2)o1 | -8.09% (inactive)
57 | Cc1c(C(=O)O)oc2ccc(S(=O)(=O)NCCC3=CCCCC3)cc12 | -7.6% (inactive)
58 | CC(=O)N1CCCc2cc(S(=O)(=O)NC(C(=O)NCc3ccc(C)cc3)C(C)C)ccc21 (stereo not drawn) | 9.01% (inactive)
59 | Cc1ccc(C(=O)Cn2cncn2)cc1 | 9.3% (inactive)
60 | Cn1c(O)c(/C=C2/C=CC=N2)c(=O)[nH]c1=O | 17.3% (inactive)
61 | CCCCn1c(O)c(/C=C2\C=Nc3ccccc32)c(=O)[nH]c1=O | 12.7% (inactive)
62 | Cc1ccccc1C(=O)N1CCC(C(=O)Nc2nccs2)CC1 | -0.78% (inactive)
63 | CC(=O)N1CCN(C(=O)CN2C(=O)NC(C)(c3ccc4ccccc4c3)C2=O)CC1 (stereo not drawn) | 6.21% (inactive)
64 | Cc1ccc(CNCC(=O)Nc2ccc(C)cc2Br)cc1 | 2.37% (inactive)
65 | Cc1ccc(NC(=S)Nc2cccc3cnccc23)cc1 | 1.12% (inactive)
66 | S=C(Nc1cccc(Cl)c1)Nc1cccc2cnccc12 | 10% (inactive)
67 | CCOC(=O)c1cc(C)sc1NC(=O)CN1CCN(C(=O)c2ccco2)CC1 | 17% (inactive)
68 | COC(=O)c1cc(C)sc1NC(=O)CN1CCN(C(=O)c2ccco2)CC1 | -5.56% (inactive)
69 | CCCn1nc(C(=O)NNC(=O)c2cc(S(=O)(=O)NC)ccc2Br)c2ccccc2c1=O | -2.51% (inactive)
70 | COC(=O)c1ccc([C@H]2CC(=O)O2)cc1 | -4.85% (inactive)
71 | O=C(N/N=C/c1ccccn1)c1ccc(NC(=O)c2ccc(F)cc2)cc1 | 2.56% (inactive)
72 | COc1ccc(/C=N/NC(=O)CSCc2ccc([N+](=O)[O-])cc2)cc1OC | -9.89% (inactive)

Row | SMILES | inhibition
73 | O=C(CSCc1ccc([N+](=O)[O-])cc1)N/N=C/c1cccnc1 | 3.16% (inactive)
74 | COc1cc(C(=O)OCC#N)ccc1OCc1c(C)noc1C | 9.39% (inactive)
75 | COc1cc(NCc2ccccc2)c2ncn(C(C)C)c2c1 | 1.58% (inactive)
76 | CCOc1cc(NCc2ccccc2)c2ncn(C(C)C)c2c1 | 67.6% (inactive)
77 | COc1ccccc1CNC(=O)C(CCSC)NS(=O)(=O)c1ccc2c(c1)oc(=O)n2C (stereo not drawn) | 3.84% (inactive)
78 | O=C(C(=O)N1CC=C(c2ccccc2)CC1)c1c[nH]c2ccccc12 | 5.82% (inactive)
79 | O=S(=O)(NCc1ccco1)c1ccc2ccccc2c1 | 10.5% (inactive)
80 | COC(=O)c1ccc(NC(=O)COc2ccc([N+](=O)[O-])cc2)cc1 | -9.31% (inactive)
81 | CC(=O)Nc1ccc(NC(=O)COc2ccc([N+](=O)[O-])cc2)cc1 | -3.36% (inactive)
82 | Cc1ncsc1CCOC(=O)c1ccccc1 | 4.41% (inactive)
83 | Cc1ncsc1CCOC(=O)c1cccc([N+](=O)[O-])c1 | 8.02% (inactive) and -15.9% (inactive)
84 | O=C(Nc1ccc(Cl)c(S(=O)(=O)Nc2ccccc2Cl)c1)c1cccs1 | -2.32% (inactive)
85 | CC(C)(C)NCCOCCOc1ccccc1-c1ccccc1 | 5.36% (inactive)
86 | N#Cc1ccccc1S(=O)(=O)N1CCN(C(=O)[C@H](Cc2ccccc2)NC(=O)c2ccco2)CC1 | -9.05% (inactive)
87 | C#CC[N+](C)(C)CCCCCCCCCC | 6.64% (inactive)
88 | CCCCCC[N+](C)(C)CCSSCC[N+](C)(C)CCCCCC | -17.5% (inactive)
89 | CC(C)(C)c1ccc(S(=O)(=O)N2CCN(CC(O)COCC3CCCO3)CC2)cc1 (stereo not drawn) | 7.79% (inactive)
90 | Cc1cccc(C)c1-n1c(C)cc(/C=N/NC(N)=S)c1C | 51.5% (inactive)
91 | Cc1cc(/C=N/NC(N)=O)c(C)n1-c1ccc(F)cc1 | 1.83% (inactive)
92 | NSc1nc(N)c2nc(-c3ccccc3)c(-c3ccccc3)nc2n1 | 7.97% (inactive)
93 | Nc1nc(N)c2nc(-c3ccccc3)c(N)nc2n1 | 16.7% (inactive)
